For 13 compounds, growth results are on record in PubChem BioAssay (NCI).

Test systems include SR leukemia; RPMI-8226 leukemia; OVCAR-8 ovarian; OVCAR-5 ovarian; OVCAR-4 ovarian; SK-OV-3 ovarian; IGROV1 ovarian; OVCAR-3 ovarian; HS 578T breast; NCI/ADR-RES ovarian.
Assay in all cases: NCI-60 one-dose screen, 48 h (100 = growth as untreated, 0 = no growth, -100 = all killed)
Details in all cases: 10 µM unless noted

Structures are written as SMILES. About 83,000 compounds went through this panel and 20% of them were active in at least one assay; those are over-represented in the sample as a whole.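 In brief: 96-well plates, 48 h treatment, single concentration, percent growth endpoint.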 A number with no mark means an inactive call. The source made the active and inactive calls. Rule for the calls: active = growth percent below 10; inactive = the rest.

With `CC(=O)OCCCCCNc1ccccc1`, the growth was 88.4% in the test with SR leukemia; 111% with RPMI-8226 leukemia; 108% with OVCAR-8 ovarian; 97.5% in the test with OVCAR-5 ovarian; 92.8% in the test on OVCAR-4 ovarian; 109% in the test with SK-OV-3 ovarian. For the same compound, the growth in the test on IGROV1 ovarian is 118%; in the test with OVCAR-3 ovarian, 105%; in the test with HS 578T breast, 107%; in the test with NCI/ADR-RES ovarian, 102%.

With `CCC(=O)c1ccc(O)c(OC)c1`, the growth with SR leukemia was 108%; in the test with RPMI-8226 leukemia, 93.7%; with OVCAR-8 ovarian it was 99.4%; in the test on OVCAR-5 ovarian it was 107%; in the test with OVCAR-4 ovarian it was 107%; in the test on SK-OV-3 ovarian, 122%. Moreover, the growth is 102% in the test with IGROV1 ovarian, 110% in the test on OVCAR-3 ovarian, 95.7% with HS 578T breast and 104% in the test with NCI/ADR-RES ovarian.

As for `C(=C\c1n(Cc2ccc3ccccc3c2)c(-c2ccccc2)c(-c2ccccc2)[n+]1Cc1ccc2ccccc2c1)/c1ccccc1`, the growth in the test on SR leukemia was -37.4% (active); in the test with RPMI-8226 leukemia, -43.9% (active); in the test on OVCAR-8 ovarian, -65.3% (active); with OVCAR-5 ovarian it was -95% (active); with OVCAR-4 ovarian it was -85.8% (active); in the test on SK-OV-3 ovarian it was -60.1% (active). For the same compound, the growth in the test on IGROV1 ovarian was -81.4% (active); with OVCAR-3 ovarian it was -90.3% (active); in the test with HS 578T breast it was -42.8% (active); with NCI/ADR-RES ovarian it was 8.24% (active).

With `COc1cc2nc(-c3ccc(-c4nn[nH]n4)cc3)[nH]c(=O)c2cc1OC`, the growth with SR leukemia was 97.8%; in the test on RPMI-8226 leukemia, 81.8%; with OVCAR-8 ovarian, 105%; in the test with OVCAR-5 ovarian, 99.4%; in the test on OVCAR-4 ovarian, 115%; in the test on SK-OV-3 ovarian it was 108%. Further, the growth in the test on IGROV1 ovarian is 108%; in the test with OVCAR-3 ovarian it was 112%; in the test on HS 578T breast, 110%; in the test with NCI/ADR-RES ovarian it was 101%.

In the case of `CNC(=O)NCC1OC(n2cnc3c(NC(=O)Nc4ccccc4)ncnc32)C(O[Si](C)(C)C(C)(C)C)C1O[Si](C)(C)C(C)(C)C` (stereo not given), the growth with SR leukemia is -22.1% (active); in the test with RPMI-8226 leukemia, 20.2%; with OVCAR-8 ovarian, 32.9%; with OVCAR-5 ovarian it was 69.2%; with OVCAR-4 ovarian, 29.6%; with SK-OV-3 ovarian, 77.5%. Besides, the growth with IGROV1 ovarian is 52.5%; with OVCAR-3 ovarian it was -28.7% (active); in the test on HS 578T breast it was 61%; in the test on NCI/ADR-RES ovarian, 31%.

Take `Cc1ccc(-c2c(Br)c(OC(=O)CO[C@@H]3C[C@H](C)CC[C@H]3C(C)C)c(-c3ccc(C)cc3C)c(Br)c2OC(=O)CO[C@H]2C[C@@H](C)CC[C@@H]2C(C)C)c(C)c1`: the growth in the test with SR leukemia was 104%; in the test with RPMI-8226 leukemia, 94.3%; in the test with OVCAR-8 ovarian, 89.6%; with OVCAR-5 ovarian it was 102%; with OVCAR-4 ovarian, 106%; in the test with SK-OV-3 ovarian, 94.9%. Further, the growth in the test with IGROV1 ovarian is 108%; with OVCAR-3 ovarian, 110%; in the test with HS 578T breast it was 98.9%; with NCI/ADR-RES ovarian, 101%.

Consider `COc1ccc(NS(=O)(=O)c2ccc(C)cc2)c([N+](=O)[O-])c1`, for which the growth with SR leukemia was 100%; in the test with RPMI-8226 leukemia, 96.7%; in the test on OVCAR-8 ovarian, 104%; in the test with OVCAR-5 ovarian it was 106%; in the test on OVCAR-4 ovarian, 115%; with SK-OV-3 ovarian, 105%. The growth with IGROV1 ovarian was 102%; in the test with OVCAR-3 ovarian, 106%; in the test on HS 578T breast it was 95.7%; in the test on NCI/ADR-RES ovarian, 95.9%.

Take `O=C(Nc1ccc2ncnc(Nc3ccc(Oc4cccc(F)c4)c(Cl)c3)c2c1)c1ccc(CN2CCOCC2)cc1`: the growth in the test with SR leukemia was 18.6%; with RPMI-8226 leukemia, -16.4% (active); with OVCAR-8 ovarian, 6.19% (active); in the test with OVCAR-5 ovarian, 75.5%; in the test on OVCAR-4 ovarian, 20.3%; with SK-OV-3 ovarian, 18.5%. Further, the growth with IGROV1 ovarian was 0.971% (active); with OVCAR-3 ovarian it was 23.1%; with HS 578T breast, 46.6%; in the test on NCI/ADR-RES ovarian it was 4.15% (active).

As to `NNC(=O)/C(=C\c1ccc([N+](=O)[O-])cc1)CC(=O)c1ccc(Cl)c(Cl)c1`, the growth in the test on SR leukemia is 86.7%; in the test with RPMI-8226 leukemia, 91.7%; with OVCAR-8 ovarian, 90.9%; with OVCAR-5 ovarian, 87.8%; in the test on OVCAR-4 ovarian, 80%; in the test on SK-OV-3 ovarian, 99.9%. Further, the growth with IGROV1 ovarian was 70%; in the test on OVCAR-3 ovarian it was 97.2%; in the test with HS 578T breast, 88.4%; with NCI/ADR-RES ovarian it was 84.9%.

Turning to `S=c1[nH]cccc1-c1nnc2n1Nc1nc3ccccc3cc1CS2`, the growth was 95.7% in the test with SR leukemia; 99.2% in the test with RPMI-8226 leukemia; 98% with OVCAR-8 ovarian; 96% with OVCAR-5 ovarian; 101% in the test with OVCAR-4 ovarian; 82.1% in the test on SK-OV-3 ovarian. In addition, the growth is 90.7% in the test with IGROV1 ovarian, 105% in the test with OVCAR-3 ovarian, 96.4% with HS 578T breast and 98.2% in the test with NCI/ADR-RES ovarian.

Consider `COc1ccc(-c2c[nH]c(C(=O)O)c2-c2cc(OC)c3c(c2OC)OCO3)cc1`, for which the growth in the test with SR leukemia was 106%; in the test on RPMI-8226 leukemia it was 140%; in the test on OVCAR-8 ovarian, 101%; with OVCAR-5 ovarian, 96.5%; with OVCAR-4 ovarian it was 100%; in the test on SK-OV-3 ovarian, 119%. Also, the growth in the test with IGROV1 ovarian is 103%; with OVCAR-3 ovarian, 109%; with HS 578T breast, 99.9%; with NCI/ADR-RES ovarian, 99.2%.

For `C#CCNC(=O)[C@H](Cc1ccccc1)NC(=O)[C@]12CC[C@@H](C(=C)C)[C@@H]1[C@H]1CC[C@@H]3[C@@]4(C)Cc5c([nH]c6ccccc56)C(C)(C)[C@@H]4CC[C@@]3(C)[C@]1(C)CC2`, the growth in the test on SR leukemia was 88.5%; in the test on RPMI-8226 leukemia, 82.9%; with OVCAR-8 ovarian, 96.5%; in the test on OVCAR-5 ovarian, 95.8%; in the test on OVCAR-4 ovarian, 108%; in the test with SK-OV-3 ovarian, 95.4%. Also, the growth in the test on IGROV1 ovarian was 110%; with OVCAR-3 ovarian it was 96.5%; with HS 578T breast, 113%; in the test on NCI/ADR-RES ovarian, 97.2%.

Take `Cc1c2c(cc[n+]1Cc1ccccc1)c1ccc(OCC3CCCCC3)cc1n2CC1CCCCC1`: the growth with SR leukemia is -57.7% (active); in the test on RPMI-8226 leukemia, -45.2% (active); in the test with OVCAR-8 ovarian, -90.1% (active); in the test on OVCAR-5 ovarian, -95.5% (active); in the test with OVCAR-4 ovarian, -94.3% (active); in the test on SK-OV-3 ovarian it was -53.4% (active). Moreover, the growth in the test on IGROV1 ovarian is -70.6% (active); in the test on OVCAR-3 ovarian, -100% (active); in the test with HS 578T breast, -36.2% (active); in the test with NCI/ADR-RES ovarian it was 31.5%.
